The entries come from a sample that favours the strongest signals as a whole.
Tests used:
Test in all cases: glycan array binding signal (z-score within array); higher = stronger binding
Conditions in all cases: glycan notation: IUPAC condensed, linker removed
GalNAc3S(b1-4)GlcNAc = biological target: GalNAc3S(b1-4)GlcNAc
Outline: (§1)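 From the Consortium for Functional Glycomics database, 3228 arrays were curated, keeping only those whose protein sequence was available. Binding is given as a within-array Z-score averaged across arrays sharing a protein sequence and across linkers. Negative Z-scores can be read as non-binding.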

Glc(b1-4)Glc = biological target: Glc(b1-4)Glc
Outline: as §1

[1] = biological target: GlcNAc(a1-4)Gal(b1-4)GlcNAc(b1-3)Gal(b1-4)GlcNAc
Outline: as §1

[2] = biological target: GlcNAc(a1-4)Gal(b1-4)GlcNAc(b1-3)Gal(b1-4)GlcNAc(b1-3)Gal(b1-4)GlcNAc
Outline: as §1

[3] = biological target: GlcNAc(b1-2)[GlcNAc(b1-4)]Man(a1-3)[GlcNAc(b1-4)][GlcNAc(b1-2)[GlcNAc(b1-6)]Man(a1-6)]Man(b1-4)GlcNAc(b1-4)[Fuc(a1-6)]GlcNAc
Outline: as §1

[4] = biological target: GlcNAc(b1-2)[GlcNAc(b1-6)]Man(a1-6)[GlcNAc(b1-2)Man(a1-3)]Man(b1-4)GlcNAc(b1-4)GlcNAc
Outline: as §1

GlcNAc(b1-3)Gal = biological target: GlcNAc(b1-3)Gal
Outline: as §1

[5] = biological target: GlcNAc(b1-3)Gal(b1-3)GalNAc
Outline: as §1

[6] = biological target: GlcNAc(b1-3)Gal(b1-4)GlcNAc(b1-3)Gal(b1-4)GlcNAc(b1-2)[GlcNAc(b1-3)Gal(b1-4)GlcNAc(b1-3)Gal(b1-4)GlcNAc(b1-6)]Man(a1-6)[GlcNAc(b1-3)Gal(b1-4)GlcNAc(b1-3)Gal(b1-4)GlcNAc(b1-2)Man(a1-3)]Man(b1-4)GlcNAc(b1-4)[Fuc(a1-6)]GlcNAc
Outline: as §1

[7] = biological target: GlcNAc(b1-3)Gal(b1-4)GlcNAc(b1-3)Gal(b1-4)GlcNAc(b1-3)Gal(b1-4)GlcNAc(b1-3)Gal(b1-4)GlcNAc(b1-2)Man(a1-3)[GlcNAc(b1-3)Gal(b1-4)GlcNAc(b1-3)Gal(b1-4)GlcNAc(b1-3)Gal(b1-4)GlcNAc(b1-3)Gal(b1-4)GlcNAc(b1-2)Man(a1-6)]Man(b1-4)GlcNAc(b1-4)GlcNAc
Outline: as §1

[8] = biological target: GlcNAc(b1-3)[GlcNAc(b1-6)]GalNAc
Outline: as §1

[9] = biological target: GlcNAc(b1-4)GlcNAc(b1-4)GlcNAc(b1-4)GlcNAc(b1-4)GlcNAc
Outline: as §1

[10] = biological target: Man(a1-2)Man(a1-2)Man(a1-6)[Man(a1-3)]Man
Outline: as §1

Man(a1-2)Man(a1-3)Man = biological target: Man(a1-2)Man(a1-3)Man
Outline: as §1

[11] = biological target: Man(a1-2)Man(a1-6)[Man(a1-3)]Man(a1-6)[Man(a1-2)Man(a1-2)Man(a1-3)]Man(b1-4)GlcNAc(b1-4)GlcNAc
Outline: as §1

[12] = biological target: Neu5Ac(a2-3)Gal(b1-3)GalNAc(b1-3)Gal(a1-4)Gal(b1-4)Glc
Outline: as §1

[13] = biological target: Neu5Ac(a2-3)Gal(b1-3)GlcNAc(b1-6)GalNAc
Outline: as §1

[14] = biological target: Neu5Ac(a2-3)Gal(b1-4)GlcNAc(b1-3)Gal(b1-4)GlcNAc
Outline: as §1

[15] = biological target: Neu5Ac(a2-3)Gal(b1-4)[Fuc(a1-3)]GlcNAc(b1-3)GalNAc
Outline: as §1

[16] = biological target: Neu5Ac(a2-6)Gal(b1-4)GlcNAc(b1-2)Man(a1-3)[GlcNAc(b1-4)][Neu5Ac(a2-6)Gal(b1-4)GlcNAc(b1-2)Man(a1-6)]Man(b1-4)GlcNAc(b1-4)GlcNAc
Outline: as §1

[17] = biological target: Neu5Ac(a2-6)Gal(b1-4)GlcNAc(b1-2)Man(a1-6)Man(b1-4)GlcNAc(b1-4)GlcNAc
Outline: as §1

[18] = biological target: Neu5Ac(a2-6)Gal(b1-4)GlcNAc(b1-3)Gal(b1-4)GlcNAc(b1-3)Gal(b1-4)GlcNAc(b1-2)Man(a1-3)[Neu5Ac(a2-6)Gal(b1-4)GlcNAc(b1-3)Gal(b1-4)GlcNAc(b1-3)Gal(b1-4)GlcNAc(b1-2)Man(a1-6)]GalNAc
Outline: as §1

[19] = biological target: Neu5Ac(a2-8)Neu5Ac(a2-3)Gal(b1-3)GalNAc(b1-4)[Neu5Ac(a2-8)Neu5Ac(a2-3)]Gal(b1-4)Glc
Outline: as §1

[20] = biological target: Neu5Ac(a2-8)Neu5Ac(a2-3)Gal(b1-4)Glc
Outline: as §1

[21] = biological target: Neu5Ac(a2-8)Neu5Ac(a2-8)Neu5Ac(a2-3)[GalNAc(b1-4)]Gal(b1-4)Glc
Outline: as §1

[22] = biological target: Neu5Gc(a2-3)Gal(b1-3)[Fuc(a1-4)]GlcNAc
Outline: as §1

[23] = biological target: Neu5Gc(a2-3)Gal(b1-4)[Fuc(a1-3)]GlcNAc
Outline: as §1

B1: SJCP3842 (Schistosoma japonicum) (protein)
chain: MFKMRIINLVNISTVLLLINLLQTKSRLVGKENGFMLTVSIYGAQLSDKMTSVPVSWTIDYEDPEKSAFKKLVTDSCDTFSEYVKSQIPKGSVDGQCTSHIFQRPGSGSGVSISLTLSFIYVDVTQPDTVALKTELEKHFANFVTIHSHKITQAQFRINQKAIVIPTGDKDAIDGSKWKIIAIIALVALAIVVIGGFIYICVK
glycan array binding signal (z-score) (GalNAc3S(b1-4)GlcNAc): 0.48 | glycan array binding signal (z-score) (Glc(b1-4)Glc): -0.571 | glycan array binding signal (z-score) [1]: -0.28 | glycan array binding signal (z-score) [2]: 2.47 | glycan array binding signal (z-score) [3]: 0.364 | glycan array binding signal (z-score) [4]: -0.597 | glycan array binding signal (z-score) (GlcNAc(b1-3)Gal): -1.01 | glycan array binding signal (z-score) [5]: -0.211 | glycan array binding signal (z-score) [6]: 1.43 | glycan array binding signal (z-score) [7]: -0.488 | glycan array binding signal (z-score) [8]: -0.578 | glycan array binding signal (z-score) [9]: 0.984 | glycan array binding signal (z-score) [10]: -0.903 | glycan array binding signal (z-score) (Man(a1-2)Man(a1-3)Man): -1.03 | glycan array binding signal (z-score) [11]: -0.995 | glycan array binding signal (z-score) [12]: 0.587 | glycan array binding signal (z-score) [13]: 1.36 | glycan array binding signal (z-score) [14]: 1.89 | glycan array binding signal (z-score) [15]: 2.37 | glycan array binding signal (z-score) [16]: -0.194 | glycan array binding signal (z-score) [17]: 2.88 | glycan array binding signal (z-score) [18]: 4.64 | glycan array binding signal (z-score) [19]: 3.14 | glycan array binding signal (z-score) [20]: -1.34 | glycan array binding signal (z-score) [21]: 0.881 | glycan array binding signal (z-score) [22]: -0.715 | glycan array binding signal (z-score) [23]: 0.854
